Mdm2-MdmX inh: inhibitors of human Mdm2/MdmX interaction; O15151+Q00987; SaOS-2 split-luciferase Mdm2/MdmX complementation, luminescence; inhibition, % at 8 µM; 3% of 330,000 active; AID 485346;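 active means inhibition of at least 50% at 8 µM in the primary screen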
Target sequence (O15151 whole entry, looked up): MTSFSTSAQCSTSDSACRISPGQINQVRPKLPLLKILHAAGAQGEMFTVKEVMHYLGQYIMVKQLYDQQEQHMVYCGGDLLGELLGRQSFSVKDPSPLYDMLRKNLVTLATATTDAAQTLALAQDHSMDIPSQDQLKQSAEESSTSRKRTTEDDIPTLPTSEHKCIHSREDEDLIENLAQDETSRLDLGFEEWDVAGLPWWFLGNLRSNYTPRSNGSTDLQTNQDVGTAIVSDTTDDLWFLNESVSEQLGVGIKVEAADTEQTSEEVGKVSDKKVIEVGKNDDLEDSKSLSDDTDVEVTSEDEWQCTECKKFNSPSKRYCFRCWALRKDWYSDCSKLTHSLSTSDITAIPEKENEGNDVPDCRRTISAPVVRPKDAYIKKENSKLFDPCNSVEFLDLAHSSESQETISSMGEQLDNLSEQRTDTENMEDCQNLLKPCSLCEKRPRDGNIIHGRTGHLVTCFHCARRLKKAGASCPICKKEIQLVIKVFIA
Target sequence (Q00987 whole entry, looked up): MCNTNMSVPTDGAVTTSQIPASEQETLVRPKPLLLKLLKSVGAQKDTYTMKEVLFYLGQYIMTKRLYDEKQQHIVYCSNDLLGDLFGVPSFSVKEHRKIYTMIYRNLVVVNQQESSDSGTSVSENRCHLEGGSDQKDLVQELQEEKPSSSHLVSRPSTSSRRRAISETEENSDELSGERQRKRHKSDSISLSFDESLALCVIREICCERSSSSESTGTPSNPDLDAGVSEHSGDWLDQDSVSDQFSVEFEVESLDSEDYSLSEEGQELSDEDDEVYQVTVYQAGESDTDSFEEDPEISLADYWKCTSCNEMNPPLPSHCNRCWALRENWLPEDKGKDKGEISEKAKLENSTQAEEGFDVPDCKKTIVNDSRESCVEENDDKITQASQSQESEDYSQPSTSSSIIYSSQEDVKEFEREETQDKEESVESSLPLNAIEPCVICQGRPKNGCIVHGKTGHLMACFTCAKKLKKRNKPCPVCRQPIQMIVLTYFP
Peg3 promoter: inhibitors of Peg3 promoter; HeLa PEG-Prom luciferase reporter, luminescence, overnight; inhibition, % at 20 µM; 1.7% of 360,000 active; AID 588405;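 active means inhibition of at least 50% at 20 µM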
KKLEB cytotox: CF airway cell cytotoxicity counter-screen; KKLEB CF airway cells viability, ATPlite luminescence, overnight; hits give low values; cells stimulated with P. aeruginosa culture filtrate; 0.36% of 360,000 active; AID 602141; activity change (cytotoxicity), % at 5 µM;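 active means corrected activity change at or below -50% at 5 µM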
CF NFkB inh: cystic fibrosis NF-kB activation inhibition | AID 588850 | inhibition, % at 5 µM | KKLEB NF-kB-GFP reporter, PAF-induced, GFP fluorescence overnight | 0.86% of 360,000 active;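 active means at least 50% inhibition at 5 µM, scaled per plate between neutral and stimulator controls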;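 further: PAF is a Pseudomonas aeruginosa culture filtrate used as stimulus; plate controls were PAF-stimulated DMSO wells for no effect and unstimulated DMSO wells for full effect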
LGR2 antag: inhibitors of bursicon-induced Drosophila LGR2 receptor cAMP signaling. HEK293 LGR2, CRE-luciferase, bursicon-stimulated, 4 h. inhibition, % at 9.99 µM. 0.35% of 380,000 active;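 active means drop in luminescence signal, shown as inhibition above about 50% in the replicate tests, limit read from the data, passing the limit was not always enough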;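 further: agonist challenge used bursicon conditioned medium at about half maximal strength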
HSP90 inh: inhibitors of HSP90 luciferase refolding in rabbit reticulocyte lysate; luciferase refolding luminescence, 3 h; inhibition, % at 5.6 µM; 0.91% of 290,000 active; AID 1789;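 active means inhibition above the screen-wide mean plus 3 SD, computed separately per campaign, cut at about 16% in these data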;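 further: 0% = DMSO wells and 100% = 60 µM geldanamycin wells; inhibitors lower the luminescence because luciferase stays unfolded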
Mdm2 MdmX conf: confirmation of human Mdm2/MdmX interaction inhibitors; 55% of 10,000 active; shares compounds with Mdm2-MdmX inh; Mdm2-MdmX binding, luminescent assay; inhibition, % at 8 µM; in the data active means inhibition above about 40%
Full FLuc ctr: counter-screen for Mdm2/MdmX inhibitors: full-length luciferase; shares compounds with Mdm2-MdmX inh; SaOS-2 full-length luciferase counterscreen, luminescence; inhibition, % at 8 µM; 77% of 6,200 active; AID 504607;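 active means mean inhibition at 8 µM reaching about 37%, which flags the compound as non-specific, limit read from the data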;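 further: p53-null SaOS-2 cells with luciferase driven by a doxycycline-inducible promoter; compound on cells about two nights before reading with doxycycline added after day one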
The depositor's hits bear a star. Only some compounds are listed: those with a hit (about 3.6% of all), similar ones and a draw of the others.

What do the screens show for `C[C@@H]1CN([C@@H](C)CO)C(=O)c2cc(NC(=O)Cn3cnnn3)ccc2O[C@@H]1CN(C)S(=O)(=O)c1ccccc1`?
LGR2 antag: 21

What do the screens show for `CCn1nc([N+](=O)[O-])c(C(C#N)c2nc3cc(C(F)(F)F)ccc3s2)c(Cl)c1=O` (stereo unspecified)?
Mdm2-MdmX inh: 76*; Peg3 promoter: 14; KKLEB cytotox: -35; CF NFkB inh: 61*; LGR2 antag: 6; HSP90 inh: 3; Mdm2 MdmX conf: 72*; Full FLuc ctr: 50*

How did CCCN1C[C@H](C)[C@@H](OC)CN(C)C(=O)c2cc(NC(=O)c3ccccc3F)ccc2OC[C@@H]1C do in these assays?
LGR2 antag: 6

How did O=C(C[C@H]1CC[C@@H](NC(=O)Nc2ccc(C(F)(F)F)cc2)[C@H](CO)O1)NCCN1CCCC1 do in these assays?
LGR2 antag: 8

Results for O=C(C[C@@H]1C=C[C@@H](NS(=O)(=O)c2ccc(F)cc2)[C@@H](CO)O1)NC1CCCCC1 ?
LGR2 antag: -11

What do the screens show for `COc1cccc(NC(=O)COC(=O)c2c3c(nc4ccccc24)CCC(C)C3)c1` (stereo unspecified)?
Mdm2-MdmX inh: 79*; Peg3 promoter: 71*; KKLEB cytotox: 0; CF NFkB inh: -8; HSP90 inh: 4; Mdm2 MdmX conf: 64*; Full FLuc ctr: 64*

How did Cc1ccc(Nc2nc(NCc3ccco3)c3ccccc3n2)cc1 do in these assays?
Mdm2-MdmX inh: 70*; Peg3 promoter: 106*; KKLEB cytotox: -40; CF NFkB inh: 32; LGR2 antag: 96*; HSP90 inh: 4; Mdm2 MdmX conf: -42

How did CC(C)n1cc(/C=C/c2cc[n+](C)cc2)c2ccccc21 do in these assays?
Mdm2-MdmX inh: 63*; Peg3 promoter: 22; KKLEB cytotox: 5; CF NFkB inh: -78; LGR2 antag: 6; HSP90 inh: 10; Mdm2 MdmX conf: 25

How did O=[N+]([O-])c1cc(-c2ncccn2)c([N+](=O)[O-])s1 do in these assays?
Mdm2-MdmX inh: 93*; Peg3 promoter: 104*; KKLEB cytotox: 10; CF NFkB inh: 16; LGR2 antag: 17; HSP90 inh: 3; Mdm2 MdmX conf: 42*; Full FLuc ctr: 12

What do the screens show for `COc1ccc(C2=NOC(C(=O)NCc3ccc(F)cc3)C2)cc1OC` (stereo unspecified)?
Mdm2-MdmX inh: 44; Peg3 promoter: 2; KKLEB cytotox: -29; CF NFkB inh: 40; LGR2 antag: -24; HSP90 inh: 3

Results for CCOC(=O)C(C)Oc1cccc2c(=O)n(CC(=O)NCc3ccc4c(c3)OCO4)ccc12 (stereo unspecified) ?
Mdm2-MdmX inh: 54*; Peg3 promoter: 22; KKLEB cytotox: -11; CF NFkB inh: 49; LGR2 antag: 2; HSP90 inh: -3; Mdm2 MdmX conf: 59*; Full FLuc ctr: 57*

How did CCN(CC)C(=O)c1[nH]cnc1C(=O)Nc1ccccc1 do in these assays?
Mdm2-MdmX inh: 22; Peg3 promoter: 4; KKLEB cytotox: 3; CF NFkB inh: -26; LGR2 antag: 1

How did COc1cccc(-n2c(SCC(=O)N3CCOCC3)nnc2-c2c[nH]c3ccccc23)c1 do in these assays?
Mdm2-MdmX inh: 1; Peg3 promoter: 7; KKLEB cytotox: -26; CF NFkB inh: 30; LGR2 antag: 0; HSP90 inh: -1

How did CCOC(=O)C1CCN(c2ccccc2CN2CCN(c3ccccc3OCC)CC2)CC1 do in these assays?
Mdm2-MdmX inh: 63*; Peg3 promoter: 92*; KKLEB cytotox: -15; CF NFkB inh: 33; HSP90 inh: -5; Mdm2 MdmX conf: 38; Full FLuc ctr: 71*

What do the screens show for `CN(C)C(=O)c1ccc(-c2ccc3c(c2)[C@@H]2[C@@H](CCN2S(=O)(=O)c2cn(C)cn2)[C@@H](CO)N3)cc1`?
LGR2 antag: -5

How did C[C@H](CO)N1C[C@H](C)[C@@H](CN(C)C(=O)Nc2cccc3ccccc23)Oc2ccc(NC(=O)C3CCCCC3)cc2CC1=O do in these assays?
LGR2 antag: 16

How did O=S(=O)(c1ccc(OCC2CO2)cc1)c1ccc(OCC2CO2)cc1 (stereo unspecified) do in these assays?
Mdm2-MdmX inh: 87*; Peg3 promoter: 40; KKLEB cytotox: 0; CF NFkB inh: 11; LGR2 antag: 2; HSP90 inh: 1; Mdm2 MdmX conf: 34

What do the screens show for `Cc1ccc(C(=O)NC(C#N)=C(Cl)Cl)cc1`?
Mdm2-MdmX inh: 100*; LGR2 antag: 106*; HSP90 inh: 1; Mdm2 MdmX conf: 99*; Full FLuc ctr: 53*

What do the screens show for `C=CCC[C@H](Cc1ccc(F)cc1)C(=O)OC[C@H](Cc1c[nH]c2ccccc12)NC(=O)[C@@H](CC=C)CC(=O)N[C@@H](CO)Cc1ccccc1`?
Mdm2-MdmX inh: 77*; Peg3 promoter: 35; KKLEB cytotox: -35; CF NFkB inh: 40; LGR2 antag: 1; Mdm2 MdmX conf: 42*; Full FLuc ctr: 49*

How did Nc1ccc(C(=O)OCCCc2nc3cc4ccccc4cc3[nH]2)cc1 do in these assays?
Mdm2-MdmX inh: 65*; Peg3 promoter: 2; KKLEB cytotox: -12; CF NFkB inh: 5; LGR2 antag: -6; HSP90 inh: 4; Mdm2 MdmX conf: 22; Full FLuc ctr: 94*

What do the screens show for `CCOC(=O)c1cnc(SCC(=O)Nc2cc(C(F)(F)F)ccc2N2CCOCC2)nc1N`?
Mdm2-MdmX inh: 55*; Peg3 promoter: 17; KKLEB cytotox: -10; CF NFkB inh: 16; HSP90 inh: -3; Mdm2 MdmX conf: -4

How did COc1ccc(Nc2nc(N)c([N+](=O)[O-])c(NC3CCCCC3)n2)cc1 do in these assays?
Mdm2-MdmX inh: 70*; Peg3 promoter: 17; KKLEB cytotox: 0; CF NFkB inh: 18; LGR2 antag: -29; HSP90 inh: -1; Mdm2 MdmX conf: 12

How did CC(C)OC(=O)n1c(=S)oc2ccccc21 do in these assays?
Mdm2-MdmX inh: 0; Peg3 promoter: 19; KKLEB cytotox: 9; CF NFkB inh: -7; LGR2 antag: 13; HSP90 inh: -9

What do the screens show for `CCCNC(=O)c1ccc(CN2CCc3ccccc3C2)cc1`?
Mdm2-MdmX inh: 0; Peg3 promoter: 7; KKLEB cytotox: -2; CF NFkB inh: 1; HSP90 inh: -4
